PubChem BioAssay (NCATS)
Results filed as inconclusive are left out. Unmarked numbers belong to inactive results. Calls of active or inactive are those of the source. Calls follow the shape of the dose curve; as a rule, active = well fitted inhibition curve with a large enough effect; inconclusive = small, poorly fitted or top-dose-only effect; inactive = no such curve, though single readings can be large or run the other way.

tested on: Zika virus NS2B-NS3 protease (linked construct); test: Primary screen NINDS Rhodamine qHTS for Zika virus inhibitors (AID 1347160); details: purified NS2B-NS3 protease, Rhodamine110 substrate fluorescence; series mostly up to 57.1 µM; activity change, negative = inhibition: at the top concentration; also: nearly all actives have a fitted effect of over 55% in size
How it was run: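 Percent inhibition, normalized to uninhibited and enzyme-free controls, is fitted to a 4-parameter Hill equation. Fluorescence change comes from a 15-min cleavage of 1.5 microM bis-peptide Rhodamine110 substrate by 25 nM linked NS2B-NS3 at room temperature.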
% is scaled to controls: 0 for no effect and ±100 for the full control effect; potency is read from the fitted curve at half-maximal effect.

SMILES | outcome | activity change, negative = inhibition | Potency
CN1CCN(C2=Nc3ccccc3Nc3ccc(OS(=O)(=O)C(F)(F)F)cc32)CC1 | inactive |  | 
C[C@@H]1O[C@@H](O[C@H]2[C@@H]3C=CO[C@@H](O[C@@H]4O[C@H](CO)[C@@H](O)[C@H](O)[C@H]4O)[C@@H]3[C@@]3(CO)O[C@@H]23)[C@H](O)[C@H](OC(=O)/C=C/c2ccccc2)[C@H]1O |  | 2.22% [at 15.1 µM] | 
CC(C)C[C@@H](C(=O)N[C@@H](Cc1ccc(OCc2ccccc2)cc1)C(=O)NC(C)(C)C)N(C)Cc1ccc(C(C)(C)C)cc1 | inactive |  | 
O=S(=O)(Nc1ccccc1N1CCCCC1)c1ccc(Cl)s1 |  | 3.56% | 
CC(C)NC(=O)COc1cccc(-c2nc(Nc3ccc4[nH]ncc4c3)c3ccccc3n2)c1 |  | 4.34% | 
Cc1ccc(CNc2ncnc3ccc(-c4ccc(CO)o4)cc23)o1 |  | 6.4% | 
Cc1cc2occ(CN(C)CCN(C)Cc3cn(-c4cccc(C(F)(F)F)c4)c4ccccc34)c(=O)c2cc1C |  | 436% | 
CC(C)(O)C1Cc2c(ccc(C(=O)CCc3ccccc3)c2O)O1 (stereo not drawn) |  | -13.6% [at 33.1 µM] | 
Cc1[nH]c(/C=C2\C(=O)Nc3cc(-c4ccccc4)ccc32)c(C)c1CCC(=O)O |  |  | 2240 nM (active)
Nc1nccc(-c2c(-c3ccc(F)cc3)ncn2C2CCCCC2)n1 |  | 97.4% | 
N[C@@H]1c2cccnc2[C@H](OC(=O)N2CCC(n3c(=O)[nH]c4ncccc43)CC2)CC[C@H]1c1cccc(F)c1F |  | 12.8% | 
CC[C@@H](C)[C@@H]1OC2(C=C[C@H]1C)C[C@@H]1C[C@H](C/C=C(\C)[C@H](O[C@H]3C[C@H](OC)[C@H](O[C@H]4C[C@H](OC)[C@H](NC(C)=O)[C@H](C)O4)[C@H](C)O3)[C@H](C)/C=C/C=C3\CO[C@H]4[C@H](O)C(C)=C[C@@H](C(=O)O1)[C@@]34O)O2 (stereo partly drawn) |  | -2.97% [at 33.1 µM] | 
C[C@@H]1CC[C@]2(C(=O)O)CC[C@]3(C)C(=CCC4[C@@]5(C)CC[C@H](O)[C@](C)(C(=O)O)C5CC[C@]43C)C2[C@]1(C)O (stereo partly drawn) |  | -5.02% [at 33.1 µM] | 
C=C(C)Cn1c(SCC(=O)c2cccs2)nc2sc3c(c2c1=O)CCCC3 |  | 0.118% | 
CCn1c(-c2nonc2N)nc2c(C#CCO)ncc(OCCCN)c21 |  | 71.8% | 
O=C(CN1C2=NCCN2c2ccccc21)c1ccc(-c2ccccc2)cc1 | inactive; activator |  | 
COc1ccccc1OCCN1CC(COc2cccc3[nH]c4ccccc4c23)OCC1=O (stereo not drawn) |  | 9.49% | 
CCNC1(C(N)=O)CCN(c2ncnc3c2nc(-c2ccccc2Cl)n3-c2ccc(Cl)cc2)CC1 | inactive |  | 
C[C@H](Nc1cc2c(-c3ccc4c(c3)OCO4)noc2cn1)c1ccccc1 | inactive |  | 
COC1CC(=O)C23C(=O)NC(CC(C)C)C2C(C)C(C)=CC3/C=C(\C)CCCC1O (stereo not drawn) |  | 9.96% [at 33.1 µM] | 
C=C1C(=O)O[C@@H]2C3=C(C)CCC[C@]3(C)CC[C@@]12O |  | -0.893% | 
O=C(NCCN1CCC(n2c(=O)[nH]c3ccccc32)CC1)c1ccc2ccccc2c1 | inactive |  | 
C=CCc1ccc(OC(C)Cc2ccc(OC)c(OC)c2)c(OC)c1 (stereo not drawn) | inactive; activator [at 33.1 µM] |  | 
O=C1Nc2ccccc2-c2nc3ccccc3c(=O)n2-c2c(O)cccc21 | inactive [at 33.1 µM] |  | 
Fc1ccc(N2CCN(CCC3OCCc4ccccc43)CC2)cc1 (stereo not drawn) |  | -17.5% | 
COc1ccccc1OCCNCC(O)CCOc1cccc2[nH]c3ccccc3c12 (stereo not drawn) | inactive |  | 
CCO[C@H]1CN(C2CCC(O)(c3ccc4c(c3)OCO4)CC2)C[C@@H]1NC(=O)CNC(=O)c1cccc(C(F)(F)F)c1 (stereo partly drawn) |  | -9.19% | 
Cn1sc(=O)n(Cc2ccccc2)c1=O |  | 9.66% | 
